Data on 99 compounds can be found in PubChem BioAssay AID651820 (National Center for Advancing Translational Sciences (NCATS), 2012).

The whole screen tested about 340,000 compounds, of which about 12,000 (3.5%) were called active. Entries that show only a call come without a potency. Not shown: some 18% with an inconclusive outcome. This excerpt belongs to a sample that is enriched for actives. Values without a mark were called inactive. Calls follow the shape of the dose curve; as a rule, active = well fitted inhibition curve with a large enough effect; inconclusive = small, poorly fitted or top-dose-only effect, or another doubt; inactive = no such curve, though single readings can be large or run the other way.
Potency is read from the fitted curve at half-maximal effect.

This test can be described thus: qHTS Assay for Inhibitors of Hepatitis C Virus (HCV). Particulars: Huh7.5.1 HCVcc-Cre infection, luciferase reporter, 44 h; series mostly up to 41.8 µM. A digest of the protocol: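 Reporter virus HCVcc-Cre (~0.5 moi) infects cells exposed to compound; seeding density 1,000 cells/well with 4 h settling beforehand. Luminescence, 15 sec read, taken 44 h post-infection following a 15 min RT substrate incubation.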
Background: Quantitative high-throughput screening tests each substance at several concentrations.
Consider `C[C@]12CC[C@H](O)CC1=CCC1C2CC[C@@]2(C)C1CC[C@@H]2NC(=O)CCC(=O)O` (some centres undefined), for which the Potency entry was “inactive”. The same measure, in the same setting: next, `NC(=O)C1(Nc2ccccc2Cl)CCCC1`: “inactive”; `Cc1ccc(S(=O)(=O)NC2CCCCCC2)cc1`: “inactive”.

For the compound `CCc1ccc(-c2nn(-c3ccccc3)cc2CSC(=N)N)cc1`, the Potency is 10 µM (active). The same measure, in the same setting: next, `COc1ccc(CN2C(CC(=O)Nc3cccnc3)c3ccc(C(F)(F)F)cc3S2(=O)=O)cc1` (centres undefined): “inactive”; `O=C(O)c1ccccc1-c1ccccc1C(=O)Nc1nccs1`: “inactive”; `O=C(C[C@H]1C[C@H](C(=O)N2CCOCC2)[C@@]2(CCC3CCCC3)c3[nH]c4ccc(Cl)cc4c3CCN2C1=O)NCc1ccco1`: “inactive”. Consider `CCOc1ccc(NC(=O)COc2ccc(C(=O)NC3CCCc4ccccc43)cc2OC)cc1` (centres undefined), for which the Potency entry is “inactive”. Consider `COc1cccc(CNS(=O)(=O)c2ccc3c(c2)CC(C)N3C(C)=O)c1` (centres undefined), for which the Potency result was “inactive”. On to `Cc1n[nH]c(=O)c2c(NC(=O)CSc3ccccc3F)oc(C)c12`, for which the Potency entry was “inactive”. As to `COc1cc(NC(=O)COC(=O)c2cc(S(=O)(=O)N3CCOCC3)ccc2F)cc(OC)c1`, the Potency result was “inactive”. On the same count and under the same terms, the same measure for `c1ccc(-c2cc(-c3ccccc3)[nH]n2)cc1`: “inactive”.

Consider `CCC(C)NCCOCCOc1ccc(Br)cc1C` (centres undefined), for which the Potency was 11.2 µM (active).

Turning to `CCCN(CC1CC1)C(=S)NC(=O)c1ccccc1Br`, the Potency result was “inactive”. The same measure, in the same setting: the same measure for `CCC(=O)c1ccc(OCC(=O)Nc2ccc(N3CCCCC3)cc2)cc1`: 11.2 µM (active); for `COc1ccc(-c2cc(C(=O)Nc3ccccc3O)c3ccccc3n2)cc1`: “inactive”. Still for that read-out and setting: the same measure for `COc1ccc(-c2noc(CCC(=O)N3CCN(c4cccc(C)c4)CC3)n2)cc1`: “inactive”; for `CC(C)Oc1ccc(S(=O)(=O)N2CCOCC2)cc1NC(=O)C1CSC2(C)CCC(=O)N12` (centres undefined): “inactive”; for `c1ccc2c(NCC3CCCO3)nc(-c3ccncc3)nc2c1` (centres undefined): 10 µM (active).

For the compound `COc1ccc(NC(=O)CN(C)C(=O)CC2CCCCC2)cc1`, the Potency entry is “inactive”. `Cc1cc(NC(=O)CN2C(=O)NC(CC(C)C)C2=O)no1` (centres undefined): the Potency entry was “inactive”. Still for that read-out and setting: the same measure for `Cc1ccc(CN2CCC(n3nccc3NC(=O)CCCc3ccccc3)CC2)o1`: “inactive”. With `O=C1OC[C@@H]2CCCN2C(=O)[C@H](CC(=O)N(CCO)Cc2ccccc2)C/C=C\CC[C@@H]1Cc1ccc(F)cc1`, the Potency result is “inactive”. Turning to `CCOC(=O)c1sc(=NC(=O)c2ccc(Br)cc2)n(C)c1C`, the Potency result is “inactive”. The same measure, in the same setting: next, `COc1cc(OC)cc(-c2c(C#Cc3ccsc3)c3cc(-c4ccc(SC)cc4)ccc3n2C)c1`: “inactive”. Still for that read-out and setting: the same measure for `COc1ccc(CCN(C(=O)COc2ccccc2)c2nc(-c3ccccc3)cs2)cc1OC`: “inactive”; for `C=C(C)COc1ccc(-c2nc(N)ncc2-c2ccccc2OC)c(O)c1`: 10 µM (active). Same read-out and setting: the same measure for `Cc1nn(C)c(Oc2ccc(Cl)cc2)c1C=O`: “inactive”; for `O=C(Nc1cccc(C(F)(F)F)c1)c1cnccn1`: “inactive”; for `COCCN(CCOC)S(=O)(=O)NC[C@H]1O[C@@H](n2cnc3c(N)ncnc32)[C@H](O)[C@@H]1O`: “inactive”.

Take `CC1(C)Cc2cccc(OCC(N)=O)c2O1`: the Potency result was “inactive”. Still for that read-out and setting: next, `O=C(CN1C2=NCCN2c2ccccc21)c1cccs1`: “inactive”. The same measure, in the same setting: the same measure for `Clc1nc(NC2CCCC2)nc(N2CCOCC2)n1`: 14.1 µM (active); for `CC(=O)Oc1ccc(C(=O)Nc2nccs2)cc1`: “inactive”. In the case of `CCCn1c(=O)c(-c2ccccc2)c(O)c2ccccc21`, the Potency entry is “inactive”. Still for that read-out and setting: next, `COc1ccc(S(=O)(=O)N(C)C[C@H]2Oc3ccc(NS(=O)(=O)c4cccs4)cc3CC(=O)N([C@H](C)CO)C[C@H]2C)cc1`: “inactive”; `CC(OC(=O)c1c(F)cccc1F)C(=O)NCCC1=CCCCC1` (centres undefined): “inactive”; `CCN(CC(=O)NC(C)C)C(=O)c1cc(S(=O)(=O)N2CCCCC2)ccc1N1CCCCC1`: “inactive”.

As to `CCCN(CC(=O)Nc1ccccc1OC)C(=O)CCC(=O)c1ccc(F)cc1`, the Potency entry is “inactive”. Still for that read-out and setting: next, `COc1ccc(CCN2CC(C(=O)OCC(=O)NCc3ccccc3Cl)CC2=O)cc1OC` (centres undefined): “inactive”. Same read-out and setting: the same measure for `CCN1CCN(C(=O)CSc2ccc(C)cc2)CC1`: “inactive”; for `CCOc1ncccc1C(=O)OCC(=O)N1c2ccccc2CC1C` (centres undefined): “inactive”; for `Fc1ccc2cnc(-c3ccccc3)cc2c1`: “inactive”. Same read-out and setting: the same measure for `COc1cc(-n2c(=S)[nH]c3ccc(C)cc3c2=O)c(Cl)cc1Cl`: 10 µM (active); for `CC(C)CCn1c(=O)c2c(nc3n2CCCN3Cc2ccccc2)n(C)c1=O`: 11.2 µM (active). Regarding `CCCCn1c(SCc2ncc(-c3ccccc3)o2)nc2cc(S(N)(=O)=O)ccc21`, the Potency was 6.31 µM (active). Regarding `COc1ccc(S(=O)(=O)Nc2ccc3oc(C)c(C(C)=O)c3c2)cc1`, the Potency was 7.94 µM (active). On the same count and under the same terms, the same measure for `CCS(=O)(=O)NCCc1ccc(OC)c(OC)c1`: “inactive”. Turning to `CCOC(=O)C(C)N(c1ccccc1Cl)S(C)(=O)=O` (centres undefined), the Potency entry is “inactive”.

`CCNS(=O)(=O)c1ccc(CCC(=O)N2CCN(c3cc(Cl)ccc3C)CC2)cc1`: the Potency was 11.2 µM (active). Still for that read-out and setting: the same measure for `CC(=O)C[C@H](O)CC(=O)[C@@H]1OC(=O)[C@@H](C)C/C=C\Cc2ccccc21`: “inactive”; for `Cc1cc(Nc2ccc(N3CCOCC3)cc2)c2cccc(C)c2n1`: “inactive”; for `O=C(CCl)N(Cc1cccc([N+](=O)[O-])c1)c1cccc(Cl)c1`: 3.98 µM (active). Still for that read-out and setting: the same measure for `COc1ccc(C(=O)NCc2ccccc2C)cc1S(=O)(=O)NC1CCCC1`: “inactive”. On the same count and under the same terms, next, `CCc1c(Nc2ccccc2C)nc(N)[nH]c1=O`: “inactive”.

Regarding `CCNS(=O)(=O)c1ccc(CCC(=O)N2CCN(c3ccc(OC)cc3)CC2)cc1`, the Potency entry was “inactive”.

On to `CCOc1ccc(C(O)Cn2c(=N)n(CCN3CCCCC3)c3ccccc32)cc1` (centres undefined), for which the Potency is 10 µM (active). Same read-out and setting: the same measure for `CCCCn1c(N)c(N(CC(C)C)C(=O)CSc2ccc([N+](=O)[O-])cc2)c(=O)[nH]c1=O`: “inactive”; for `Cc1cc2nnc(SCC(=O)N3CCN(c4ccccc4)CC3)n2c(N)n1`: “inactive”; for `O=C(OCc1nnc(-c2ccccc2)o1)c1cc(=O)[nH]c2ccccc12`: “inactive”. Still for that read-out and setting: next, `CCOc1ccc(CCNC(=O)COC(=O)c2c(OC)cccc2OC)cc1OCC`: “inactive”; `COc1ccc(OCC(=O)Nc2ccc(NC(=O)c3ccco3)c(C)c2)cc1`: “inactive”; `Nc1nc(Nc2ccccc2)nc(NCCO)c1[N+](=O)[O-]`: “inactive”. On the same count and under the same terms, next, `COc1ccc(-c2cc(C(=O)N3CCN(c4ccc(F)cc4)CC3)no2)cc1`: 22.4 µM (active); `Oc1[nH]c2ccccc2c1N=Nc1c(F)c(F)c(F)c(F)c1F`: “inactive”; `COc1cc(OC)cc(-c2c(-c3ccc(F)cc3)c3cc(-c4ccc5cc[nH]c5c4)ccc3n2C)c1`: 10 µM (active).

Regarding `CC1CCCCC1NC(=O)Cn1c(=O)cnc2ccccc21` (centres undefined), the Potency result was “inactive”. On the same count and under the same terms, next, `O=C(c1ccccc1)c1ccc(OCC(O)CN2CCCC2)cc1` (centres undefined): “inactive”.

Take `O=c1ccn([C@@H]2O[C@H](CNS(=O)(=O)c3cc4ccccc4s3)[C@@H](O)[C@H]2O)c(=O)[nH]1`: the Potency result was “inactive”. The same measure, in the same setting: the same measure for `COc1cccc(Nc2nc(N)c([N+](=O)[O-])c(NCc3ccco3)n2)c1`: 10 µM (active).

For the compound `CCNC(=S)N(CCc1c(C)[nH]c2ccc(C)cc12)Cc1ccco1`, the activity change, negative = inhibition is 1.39% [at 8.37 µM]. For the compound `CCN(Cc1cc2cc(C)ccc2[nH]c1=O)S(=O)(=O)c1ccccc1`, the Potency is 11.2 µM (active). The same measure, in the same setting: next, `Cc1nc(-c2ccc(F)cc2)c(CC(=O)Nc2cccc(S(=O)(=O)N3CCOCC3)c2)s1`: “inactive”; `COc1cc2nc(Cl)nc(NCCO)c2cc1OC`: “inactive”. On the same count and under the same terms, next, `Cc1ccccc1-c1cc(C(=O)NCc2cccs2)n(CC2CC(c3cccnc3)=NO2)n1` (centres undefined): “inactive”; `Cc1ccc(S(=O)(=O)N(C)c2ccc(OCC(=O)OCc3ccc(C#N)cc3)cc2)cc1`: “inactive”; `Cc1cc(=O)oc2ccc(OCC(=O)O)cc12`: “inactive”. Same read-out and setting: the same measure for `O=C(CSc1ncnc2sccc12)NC1CCS(=O)(=O)C1` (centres undefined): “inactive”; for `CCOC(=O)CSc1nc2ccc(C)cc2[nH]1`: “inactive”.

For `CC(C)(C)C(=O)OCc1nc(-c2ccc(O)c(O)c2)cs1`, the Potency entry was “inactive”. Same read-out and setting: next, `O=C(/C=C/c1ccc(F)cc1)Nc1cccc(S(=O)(=O)Nc2cccc(C(F)(F)F)c2)c1`: “inactive”; `CCOc1ccccc1/C=N/Nc1nc2ccccc2o1`: 12.6 µM (active); `Cc1noc(C)c1S(=O)(=O)N(C)C[C@H]1Oc2ccc(NC(=O)C3CCCCC3)cc2C(=O)N([C@H](C)CO)C[C@@H]1C`: “inactive”. The same measure, in the same setting: next, `CCN(CC(=O)Nc1c(F)cccc1F)C(=O)Cc1cccs1`: “inactive”. Still for that read-out and setting: the same measure for `O=C(O)C(c1cccs1)C1(O)CCCCC1` (centres undefined): “inactive”; for `COc1ccc2[nH]c3c(=O)n(Cc4ccco4)cnc3c2c1`: “inactive”; for `COc1cccc(CCNC(=O)COc2cccc3c2OC(C)(C)C3)c1`: “inactive”.

For the compound `COc1ccc(CNC(=O)COC(=O)c2sccc2C)cc1OC`, the Potency entry was “inactive”. The same measure, in the same setting: next, `COc1ccc2[nH]c(=S)cc(C)c2c1`: “inactive”; `CCC1(C)COC(c2ccc(OC)c(OC)c2)OC1` (centres undefined): “inactive”; `O=C(/C=C/c1ccccc1)c1ccoc1`: “inactive”. Still for that read-out and setting: next, `N[C@@H](Cc1ccccc1)C(=O)N1CCOCC1`: “inactive”; `Cc1ccc(S(=O)(=O)N2CCOCC2)cc1C(=O)Nc1ccccc1N1CCCC1`: “inactive”; `O=C1c2ccccc2C(=O)c2c1cccc2N1CCN(C/C=C/c2ccccc2)CC1`: 11.2 µM (active). Still for that read-out and setting: next, `CCOc1ccc(OCC(=O)OC(C)C(=O)NC2CCCCC2C)cc1` (centres undefined): “inactive”; `O=[N+]([O-])c1ncc(Br)cc1Nc1ccccc1`: “inactive”. Take `CCOC(=O)c1ccc(-n2c(C)nc3c(cnn3-c3ccccc3C)c2=O)cc1`: the Potency entry is “inactive”. The same measure, in the same setting: the same measure for `C=C(C)CNc1cc(S(=O)(=O)N2CCOCC2)ccc1Oc1ccccc1`: “inactive”; for `COC(C[C@@H]1O[C@@H]1C(=O)[C@H](C)OCc1ccccc1)OC`: “inactive”.
